Most compounds without a hit are left out; they make up all but 19% or so of the library.
HT1080 IDH1KD tx – qHTS for induction of synthetic lethality in tumor cells producing 2HG: qHTS for the HT-1080-IDH1KD cell line | HT-1080 IDH1 knockdown viability, ATP luminescence, 48 h | Potency, µM (doses to about 46.1 µM), without a hit: at the top dose activity, negative = toxicity, hits mostly cytotoxic | actives 2% (n = 360,000) | AID 686971, 2013;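 further: potency means the concentration at half of the fitted maximal effect; 0% = DMSO wells and -100% = cell-free medium wells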
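Cytotoxicity counter-line: IDH1KD HT-1080, 48 h, CellTiter-Glo. Curves classed by r2, magnitude and activity.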
HT1080-NT tox – qHTS for induction of synthetic lethality in tumor cells producing 2HG: qHTS for the HT-1080-NT fibrosarcoma cell line | HT-1080-NT fibrosarcoma viability, CellTiter-Glo ATP luminescence, 48 h | Potency, µM (doses to about 46.1 µM), inactives show at the highest dose activity, negative = less viability, usual class: cytotoxic | actives 1.6% (n = 360,000) | AID 686970, 2013;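 further: NT is the 2HG producing partner of a matched IDH1 knockdown line; potency means the concentration at half of the fitted maximal effect; 0% = DMSO-treated cells and -100% = media-only wells without cells; nearly all actives have a fitted effect of over 55% in size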
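HT-1080-NT; 750 cells/well; 5% FBS RPMI; 48 h compound, 37 degrees C; CellTiter-Glo luminescence; curve fitting and curve-class assignment.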
IL1B secr inh – qHTS for Inhibitors of Inflammasome Signaling: IL-1-beta AlphaLISA Primary Screen; AID 743279, 2014; activity change, % at 57.5 µM; THP-1 LPS/ATP IL-1B secretion, AlphaLISA, 16 h; hits give low values; actives 4.7% (n = 360,000); in the data active means activity change below about -50%; inconclusive means mostly about -30% to -49%
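Secreted IL-1B measured by AlphaLISA bead assay after 16 h compound exposure of THP-1 cells; compounds (final up to 57.5 uM) added 1 h before LPS (250 ng/mL) and ATP (1.25 mM) stimulation; lower signal means less secretion.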
DT40 TDP1 no CPT – qHTS for Inhibitors of human tyrosyl-DNA phosphodiesterase 1 (TDP1): qHTS in cells in absence of CPT. DT40 Tdp1-/- hTDP1 cells, no CPT, ATP luminescence, 48 h. Potency, µM (top dose mostly 46.2 µM), inactives show at the top dose activity change, negative = growth inhibition, hits mostly inhibitors. actives 15% (n = 420,000). AID 686978, 2013; further: potency means the concentration at half of the fitted maximal effect; nearly all actives have a fitted effect of over 55% in size
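Growth kinetics read by CellTiter-Glo luminescence after ≥48 hr at 37 °C. Cells: DT40 Tdp1-/- stably carrying human TDP1, 400 per well, compound exposure in the absence of CPT (DMSO vehicle).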
TDP1 cell CPT – qHTS for Inhibitors of human tyrosyl-DNA phosphodiesterase 1 (TDP1): qHTS in cells in presence of CPT. Potency, µM (doses to about 46.2 µM), without a hit: at the top dose activity change, negative = growth inhibition, hits mostly inhibitors. actives 12% (n = 420,000). chicken DT40 Tdp1-/-;hTDP1 cells + 20 nM CPT, ATP luminescence, 48 h; further: potency means the concentration at half of the fitted maximal effect; nearly all actives have a fitted effect of over 55% in size
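Chicken DT40 Tdp1-/- cells stably complemented with human TDP1 were seeded at 400 cells/well in medium containing 20 nM camptothecin, exposed to pin-transferred compounds, and grown at 37 °C for at least 48 hr. Viability was read as ATP luminescence.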
* hit, by the source's call; ? = inconclusive; . = no result shown; ! = not active in a repeat; [ ] = remark or other dose. Unless noted, the call rests on the fitted dose curve; in most records, active means well fitted curve in the direction sought with a large enough effect; inconclusive means small, poorly fitted or top-dose-only effect, or another doubt; inactive means no such curve, though single readings can be large; an effect the other way counts as inactive or inconclusive. Unless noted, on the % scale 0 is the no-effect control and ±100 the full control effect.

SMILES	HT1080 IDH1KD tx	HT1080-NT tox	IL1B secr inh	DT40 TDP1 no CPT	TDP1 cell CPT
CCCCCn1c(=O)c(C(=O)Nc2ccccc2Cl)c(O)c2ccccc21	3%	1%	37	5.2µM*	5.2µM*
Oc1ccc(-[n+]2c(-c3ccccc3)cc(-c3ccccc3)cc2-c2ccccc2)cc1	21µM*	12µM*	-95*	0.65µM*	1.2µM*
CCCCn1c(=O)c(C(=O)Nc2cccc(C)c2)c(O)c2ccccc21	10%	13%	25	4.6µM*	5.8µM*
COc1ccc(/C=C2/C(=O)N(Cc3ccco3)C(=O)N(C(C)C)C2=O)cc1	4%	-3%	10	-6%	-2%
O=[N+]([O-])c1ccc(-[n+]2c(-c3ccccc3)cc(-c3ccccc3)cc2-c2ccccc2)cc1	?	?	-3	21µM*	?
O=C1C2C3CCC(O3)C2C(=O)N1c1cccc(F)c1 (centres undefined)	1%	25%	78	15%	5%
Cc1ccc(N2C(=O)/C(=C/c3ccc(CN(CCC#N)S(C)(=O)=O)o3)C(=O)NC2=S)cc1	-5%	-6%	-3	-10%	-15%
O=P(Nc1ccccc1)(Nc1ccccc1)Oc1ccc(Cl)cc1	?	-1%	22	-17%	-37%
CCNC(=O)C1CCCN(Cc2ccc3ccccc3c2Br)CC1 (centres undefined)	1%	-26%	-2	?	?
C[N+](C)(C)c1ccccc1	-3%	22%	9	-18%	7%
COc1ccc(C/C(=N\OC(C)=O)c2ccc(OC)cc2)cc1	-13%	-6%	14	?	-4%
O=[As](O)(O)c1ccc(N=Nc2ccc(O)cc2)cc1	-6%	0%	?	-8%	2%
O=C(c1ccc2c(=O)n(Cc3ccc4c(c3)OCO4)c(=S)[nH]c2c1)N1CCC2(CC1)OCCO2	14%	0%	8	?	23µM*
COc1cc(/C=C(/C)[N+](=O)[O-])ccc1OCc1ccccc1Cl	5.8µM*	8.2µM*	-99*	2.9µM*	3.3µM*
Cc1nc(N)sc1CCN	.	.	.	-7%	?
C=C1C2CCC3[C@@](CC[C@@H]4C(C(=O)O)CC(OC5OC(CO)C(OS(=O)(=O)O)C(OS(=O)(=O)O)C5OC(=O)CC(C)C)C[C@]34C)(C2)C1O (some centres undefined)	.	.	.	-4%	-15%
CCCC(C)c1nnc(NC(=O)CCS(=O)(=O)c2ccccc2)s1 (centres undefined)	-21%	-11%	-96*	4.1µM*	7.3µM*
O=C1C(Cl)=CC(=Nc2ccc(O)cc2)C=C1Cl	-1%	-9%[9.24 µM]	?	2.6µM*	1.3µM*
COc1nc2ccccc2nc1N1CCN(C)CC1	6%	0%	-25	1%	2%
COc1ccc(CCN)cc1O	0%	15%	0	-20%	-25%
Cc1nc2ccc(Cl)cc2c(=O)n1-c1ccc([N+](=O)[O-])cc1	-8%	2%	21	-26%	-3%
O=C(NN=Cc1ccc(N(CCCl)CCCl)cc1)c1cc(=O)[nH]c(=O)[nH]1	-12%	-9%	10	?	?
CCc1ccc(NC(=O)c2ccc(F)c(S(=O)(=O)N3CCc4ccccc4C3)c2)cc1	.	.	.	21µM*	?
Cc1ccc(-c2nn3c(C)nnc3c3ccccc23)cc1S(=O)(=O)NCCO	-22%	-17%	8	21µM*!	?
CNC(C)Cc1ccc2c(c1)OCO2 (centres undefined)	.	.	.	-14%[92.5 µM]	-26%[92.5 µM]
SMILES	HT1080 IDH1KD tx	HT1080-NT tox	IL1B secr inh	DT40 TDP1 no CPT	TDP1 cell CPT
C[C@@H]1CN([C@H](C)CO)C(=O)c2c(c3ccccc3n2C)-c2ccccc2CO[C@H]1CN(C)C(=O)c1cc(Cl)cc(Cl)c1	-3%	-2%	6	?	-24%
O=C(c1ccco1)N1CCN(C(=O)c2ccc(COc3ccc(Cl)cc3Cl)o2)CC1	-5%	-3%	-2	?	26µM*
O=[N+]([O-])c1cc(S(=O)(=O)/N=C(/c2ccccc2)N2CCOCC2)ccc1Cl	-9%	-5%	?	?	?
CCOC(=O)c1c(NC(NC(=O)CF)C(Cl)(Cl)Cl)sc2c1CCCC2 (centres undefined)	-10%	-8%	-13	?	13µM*
C[C@H](NC(=O)[C@@H](N)Cc1ccc(O)cc1)C(=O)N[C@@H](Cc1ccccc1)C(=O)NCC(=O)N[C@@H](Cc1ccc(O)cc1)C(=O)N1CCC[C@H]1C(=O)N[C@@H](CO)C(N)=O	.	.	.	3%[4.12 µM]	4%[4.12 µM]
CCOc1cc(CNCCc2c[nH]c3ccccc23)cc(Cl)c1OCC	?	?	-97*	18µM*	16µM*
CCN(CCCNS(=O)(=O)c1ccc2c(c1)oc(=O)n2C)c1cccc(C)c1	-13%	-11%	-12	?	?
O=C(NN=Cc1ccc(N(CCCl)CCCl)cc1Cl)c1cccnc1	-16%	-11%	-6	23µM*	?
CSC(=Nc1ccccc1)c1c(O)n(C)c(=O)n(C)c1=O	?	?	8	-8%	-12%
CCCCCCC(C)(C)c1ccc([C@@H]2C[C@H](O)CC[C@@H]2CCCO)c(O)c1	.	.	.	3µM*	19µM*
COc1ccc(C2NCc3ccccc3-n3cccc32)cc1 (centres undefined)	-17%	-5%	?	?	?
CCOc1cccc(OCC)c2c(C)[n+](CC3CCCO3)c(C)c1-2 (centres undefined)	0%	5%	45	?	?
Cc1ccc2c(c1)C(c1ccccc1)=NCC(=O)N2C	17%	5%	0	-21%	-15%
COc1ccccc1N1CCN(Cc2ccccc2F)CC1	7%	5%	10	-12%	-11%

Screening data: PubChem, National Center for Advancing Translational Sciences (NCATS)
